One may read the inhibition as the change of the read-out against control, counted positive when it falls.

About 2,000 (83%) of roughly 2,400 compounds were called active. So high a share suggests a set chosen from earlier hits. Not all results are given here. Values without a mark were called inactive.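 Rule for the calls: active = inhibition above the solvent-only control well mean plus 3 SD, limit set per screening run (cut at about 23% in these data); inactive = the rest.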

From PubChem BioAssay AID2153 (The Scripps Research Institute Molecular Screening Center, 2009) come the findings set out here.

Sequence of Guanyl-specific ribonuclease T1 (Aspergillus oryzae (strain ATCC 42149 / RIB 40)) (P00651 whole entry, looked up): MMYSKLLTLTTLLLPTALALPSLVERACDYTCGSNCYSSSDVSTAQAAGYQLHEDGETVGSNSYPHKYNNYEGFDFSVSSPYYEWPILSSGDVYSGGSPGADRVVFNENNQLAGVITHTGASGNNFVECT

This test addresses Guanyl-specific ribonuclease T1 (Aspergillus oryzae (strain ATCC 42149 / RIB 40)) (UniProt P00651). The experiment in a line: blockers of Aspergillus RNase T1 cleavage – biochemical, fluorescence polarization, counter-screen for TPT1 inhibitor project (AID 2153).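 Note: plate controls were DMSO wells with enzyme for no effect and wells without RNase T1 for full effect; inhibitors block cleavage so intact labeled substrate keeps polarization high.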 The settings on record: 1536-well, at 5 µM, active compounds read high.
On to `CCOC(=O)C1=C(C)Nc2sc(C(=O)c3ccc(Br)cc3)c(N)c2C1c1ccc(C(=O)OC)cc1` (stereo not given), for which the inhibition is 37.3% (active). Regarding `CC(=O)n1c(C=Nc2ccccc2)c(O)c2ccccc21`, the inhibition is 84.6% (active). `CN(C)CCCn1c(N)c(C#N)c2nc(C#N)c(C#N)nc21`: the inhibition is 58.9% (active). Take `Cc1cccc(NC(=O)c2ccc(COc3ccccc3[N+](=O)[O-])o2)n1`: the inhibition is 8.35%. As for `CCOc1ccc(/C=C2\SC(=S)N(NC(=O)c3ccncc3)C2=O)cc1OC`, the figure is 65.5% (active). Next, `CCCOc1ccc(Cn2c(O)cc(=O)[nH]c2=O)cc1`: 30.3% (active); `Cc1cc(O)c(C(=O)/C=C/c2c(F)c(F)c(F)c(F)c2F)c(=O)o1`: 81.2% (active); `Cn1ccc(=NC=C(C#N)C#N)c2ccccc21`: 31.9% (active). As for `CCOC(=O)/C(C#N)=C/c1ccc(N2CCCCC2)cc1`, the figure is 129% (active); as for `O=C(C[n+]1cc(Br)cc2ccccc21)c1ccc(F)cc1`, 54.2% (active).

Take `Oc1ccc(/C=N/Nc2nc(-c3ccccc3F)nc3ccccc23)c(O)c1`: the inhibition was 41.4% (active). Regarding `CN1C(=O)/C(=C/C=C2\SCCN2C)OC1=S`, the inhibition was 165% (active). Next, `Cc1cc(/C=N/Nc2ccc([N+](=O)[O-])cn2)c(C)n1-c1cccc(C(=O)O)c1`: 62.8% (active). With `N#C/C(=C/c1ccc(N2CCCCC2)o1)C(=O)NCCc1c[nH]c2ccccc12`, the inhibition was 170% (active). As for `CCN(CC)c1ccc2cc(C(N)=O)/c(=N\NC(=O)c3ccncc3)oc2c1`, the figure is 135% (active); as for `N#C/C(=C\c1ccc(N2CCOCC2)o1)C(=O)N1CCOCC1`, 165% (active); as for `Cc1ccc(N=C2NC(=O)/C(=C/C=C/c3ccco3)S2)cc1C`, 30.5% (active). Next, `Nc1nonc1-n1nnc(C(=O)N/N=C/c2cc(Br)ccc2O)c1CSC1=NCCS1`: 41.6% (active); `CC1CCN(C(=O)c2ccc3c(c2)NC(=O)CN3)CC1`: 52.2% (active). With `Cc1cccn2c(=O)c(/C=C3\SC(=S)N(CC(C)C)C3=O)c(NCCCOC(C)C)nc12`, the inhibition is 131% (active). As for `O=C(NNc1c2ccccc2nc2ccccc12)c1cc2ccccc2cc1O`, the figure is 46.8% (active); as for `N#C/C(=C/c1ccc(N2CCOCC2)o1)C(=O)N1CCOCC1`, 178% (active).

For the compound `CCOc1ccc2nc(/N=C/c3nc(-c4ccccc4)oc3O)sc2c1`, the inhibition is 65.4% (active). As for `O=[N+]([O-])c1ccc(N/N=C/c2ccccc2)cc1`, the figure is 52.2% (active); as for `C[n+]1ccc(/C=C/c2c[nH]c3ccccc23)cc1`, 63.7% (active).

For `CCOc1nnc(C)c2c(C)n(-c3cccc(Cl)c3)nc12`, the inhibition is 88.4% (active).

On to `CCN(CC)C(=O)CSC(Nc1cccc(F)c1)=C(C#N)C#N`, for which the inhibition is 61.1% (active).

As to `Cc1ccc2cc(/C=N/Nc3ccc(C(=O)O)cc3)c(Cl)nc2c1`, the inhibition was 46.9% (active). In the case of `CC[n+]1cc(C)ccc1/C=C/c1ccc(N(C)C)cc1`, the inhibition was 51.2% (active). Take `CCOC(=O)/C(C#N)=C/c1ccc(N2CCN(Cc3ccccc3)CC2)cc1`: the inhibition was 92.8% (active).

For the compound `CCOc1cc(/C=C(\C#N)c2nc(-c3cccs3)c(NC(C)=O)s2)ccc1O`, the inhibition is 95.6% (active).

`Cn1c2ccccc2c2cc(/C=C(\NC(=O)c3ccccc3)C(=O)NCC(=O)O)ccc21`: the inhibition is 92.9% (active).

As for `Cc1cc(/C=C2/SC(=O)N(CC(=O)N3CCCC3)C2=O)ccc1N1CCOCC1`, the inhibition is 78.1% (active). As for `Cc1ccc2[nH]c(=O)c(CN3CCCCC3)c(-c3ccccc3)c2c1`, the figure is 3.06%; as for `Cc1c(CC(=O)N2CCN(C(=O)C3COc4ccccc4O3)CC2)c(=O)oc2c(O)c(O)ccc12` (stereo not given), 8.71%.

Consider `Cc1cccc2cc3c(N)c(C(=O)N4CCCc5ccccc54)sc3nc12`, for which the inhibition was 68.5% (active).

With `O=C(N/N=C/c1sc(N2CCCCC2)nc1-c1cccs1)c1cccnc1`, the inhibition was 51.2% (active). Consider `CS(=O)(=O)c1ccc2c(c1)SC1=NC(=O)/C(=C/c3ccco3)C(=N)N12`, for which the inhibition is 60.6% (active). Next, `COc1cc(N2CCCC2)c(OC)cc1/C=C(/C#N)c1cccc(Br)c1`: 91.3% (active); `CCC(c1nnnn1Cc1ccco1)N(Cc1cc2cc(OC)ccc2[nH]c1=O)C1CCCCC1` (stereo not given): 17.9%. Next, `CC(=O)c1cc(NC(=O)c2ccccc2)c(=O)oc1/C=C/N(C)C`: 123% (active); `Cc1ccc(C)c2[nH]c(=O)c(CCNC(=O)CC(C)C)cc12`: 6.2%; `Cc1sc2nc(COC(=O)C(NC(=O)c3ccc(Cl)cc3Cl)C(C)C)[nH]c(=O)c2c1C` (stereo not given): 66.8% (active). Next, `Cc1ccc(Nc2ccccc2N)cc1`: 36% (active); `Nc1c(C(=O)c2cccs2)sc2nsc(SCCN3CCCCC3)c12`: 73.8% (active). Take `COc1cc2c(cc1O)[C@H](Cc1ccc(Oc3cc(C[C@@H]4NCCc5cc(OC)c(O)cc54)ccc3O)cc1)NCC2`: the inhibition is 44.2% (active). As for `Cc1ccc(CC2S/C(=C(/C#N)C(=O)N3CCOCC3)N(c3ccccc3)C2=O)cc1` (stereo not given), the figure is 14.3%. For `CCOC(=O)c1c(CC(C)C)csc1/N=C/C1=C(O)CCCC1=O`, the inhibition was 17.9%. Next, `NNC(=O)c1oc2nc(-c3ccccc3)cc(-c3ccco3)c2c1N`: 43.8% (active). With `CN(c1ccccc1)c1ccc(/C=c2\s/c(=C(/C#N)C(=O)C(C)(C)C)n(Cc3ccco3)c2=O)cc1`, the inhibition is 125% (active).

As to `CC(C)c1ccc(Nc2nnc(SCC(=O)c3nnc(-c4ccccc4)o3)s2)cc1`, the inhibition was 29.1% (active). As for `C=CCC1=C/C(=C\c2c(N)n3nc(CC(=O)N4CCOCC4)sc3nc2=O)C=C(OC)C1=O`, the figure is 106% (active); as for `CCOC(=O)c1c(NC(=S)Nc2ccccc2)sc2c1CCN(C)C2`, 54% (active). On to `CCCCCCc1cc2cc(-c3nnc(-c4ccccc4)o3)c(=O)oc2cc1O`, for which the inhibition is 110% (active). Take `CCC(=C/c1sc2ccc3ccccc3c2[n+]1C)/C=C1\Sc2ccc3ccccc3c2N1C`: the inhibition is 104% (active). Next, `COc1ccccc1/C=N/Nc1nc(C)c(C(C)=O)s1`: 39.1% (active); `Cc1ccc(CSCC2Nc3ccc(C(=O)N4CCN(c5ccc(F)cc5)CC4)cc3NC2=O)cc1` (stereo not given): 22.8% (active). In the case of `COc1cc(/C=C(\C#N)c2nc3ccccc3[nH]2)ccc1O`, the inhibition is 112% (active). For `O=C(CN1C(=O)c2ccccc2C1=O)NCc1ccc(C(=O)O)cc1`, the inhibition is 15.9%. With `Cc1c(C(=O)OC(C)C)sc(NC(=O)c2cccnc2)c1C#N`, the inhibition is 38.8% (active).
